Experiment in all cases: DAPPL (digital affinity profiling via proximity ligation, sequencing); 10 mM Tris-HCl pH 7.5, 50 mM NaCl, 1 mM DTT, 4% glycerol, room temperature, 30 min; GST-TFs on glutathione beads, 16-mer random dsDNA library, 0.1% formaldehyde crosslink after washing; high values mean tight binding
In one assay the target is T1, FEV (Homo sapiens, UniProt Q99581 1-238).
T1 sequence: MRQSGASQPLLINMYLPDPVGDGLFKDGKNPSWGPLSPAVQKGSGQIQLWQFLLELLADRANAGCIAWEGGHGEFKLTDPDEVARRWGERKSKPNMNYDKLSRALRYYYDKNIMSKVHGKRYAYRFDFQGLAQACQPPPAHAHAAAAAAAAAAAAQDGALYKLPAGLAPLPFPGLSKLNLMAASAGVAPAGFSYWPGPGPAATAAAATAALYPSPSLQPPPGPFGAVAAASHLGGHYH
The settings on record: protein: recombinant; tags: N-terminal GST; dsDNA, one strand shown. Summed up: (§1)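 Human transcription factors carrying a GST fusion were produced in yeast, bound to glutathione beads, tagged with DNA barcodes and pooled together with a tag-only sample. Each pool was held with 200 nmole of a random double-stranded 16-mer DNA library in Tris/NaCl/DTT/glycerol buffer for 30 min at room temperature, then washed, crosslinked in 0.1% formaldehyde, proximity-ligated with BsaI/T4 ligase (1 h, 37 °C), PCR-amplified and sequenced on an Illumina NextSeq500. Binding signal is the read frequency of each hexamer for a given factor divided by its frequency in the tag-only sample.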

The target in a further assay is ETV5 (Homo sapiens, UniProt P41161 1-510). As to conditions: protein: recombinant; tags: N-terminal GST; dsDNA, one strand shown. Summed up: as §1
The target of another assay is HSF1 (Homo sapiens, UniProt Q00613 1-529). The settings on record: protein: recombinant; tags: N-terminal GST; chain copies: 3; dsDNA, one strand shown. Summed up:
as §1

Another assay deals with T2, SPIC (Homo sapiens, UniProt Q8N5J4 1-248).
T2 sequence: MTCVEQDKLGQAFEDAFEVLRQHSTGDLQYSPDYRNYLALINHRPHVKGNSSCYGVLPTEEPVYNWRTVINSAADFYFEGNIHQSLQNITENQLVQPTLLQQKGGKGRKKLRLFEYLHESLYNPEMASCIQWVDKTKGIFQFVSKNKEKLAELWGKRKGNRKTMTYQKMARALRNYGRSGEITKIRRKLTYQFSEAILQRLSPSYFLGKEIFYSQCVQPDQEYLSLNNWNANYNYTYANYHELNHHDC
The settings on record: protein: recombinant; tags: N-terminal GST; dsDNA, one strand shown. Summed up: as §1

A further assay deals with ELF4 (Homo sapiens, UniProt Q99607 1-663). The settings on record: protein: recombinant; tags: N-terminal GST; dsDNA, one strand shown. Summed up:
as §1

The target of another assay is T3, ELK4 (Homo sapiens, UniProt P28324-2 1-405).
T3 sequence: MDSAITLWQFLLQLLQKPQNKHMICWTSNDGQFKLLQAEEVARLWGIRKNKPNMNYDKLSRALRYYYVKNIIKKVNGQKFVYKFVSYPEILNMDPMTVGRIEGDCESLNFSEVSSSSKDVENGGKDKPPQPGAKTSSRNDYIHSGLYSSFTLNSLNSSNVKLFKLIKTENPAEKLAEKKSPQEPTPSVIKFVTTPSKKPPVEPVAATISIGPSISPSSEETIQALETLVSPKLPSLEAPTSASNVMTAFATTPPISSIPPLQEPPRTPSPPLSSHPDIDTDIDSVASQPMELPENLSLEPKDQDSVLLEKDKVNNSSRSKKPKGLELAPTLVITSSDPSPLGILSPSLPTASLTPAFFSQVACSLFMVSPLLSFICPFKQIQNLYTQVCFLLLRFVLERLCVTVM
The settings on record: protein: recombinant; tags: N-terminal GST; dsDNA, one strand shown. Summed up:
as §1

Another assay concerns the target T4, ETV2 (Homo sapiens, UniProt O00321 1-342).
T4 sequence: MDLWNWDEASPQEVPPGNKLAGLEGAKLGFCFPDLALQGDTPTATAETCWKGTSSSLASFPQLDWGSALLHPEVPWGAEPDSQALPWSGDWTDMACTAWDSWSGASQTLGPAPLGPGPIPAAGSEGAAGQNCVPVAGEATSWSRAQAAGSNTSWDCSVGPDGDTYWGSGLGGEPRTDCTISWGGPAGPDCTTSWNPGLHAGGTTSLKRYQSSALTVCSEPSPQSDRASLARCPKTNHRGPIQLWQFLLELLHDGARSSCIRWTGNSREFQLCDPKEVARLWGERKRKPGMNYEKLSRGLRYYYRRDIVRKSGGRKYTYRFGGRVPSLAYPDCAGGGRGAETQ
The settings on record: protein: recombinant; tags: N-terminal GST; dsDNA, one strand shown. Summed up: as §1

A further assay addresses T5, ELF3 (Homo sapiens, UniProt P78545 1-371).
T5 sequence: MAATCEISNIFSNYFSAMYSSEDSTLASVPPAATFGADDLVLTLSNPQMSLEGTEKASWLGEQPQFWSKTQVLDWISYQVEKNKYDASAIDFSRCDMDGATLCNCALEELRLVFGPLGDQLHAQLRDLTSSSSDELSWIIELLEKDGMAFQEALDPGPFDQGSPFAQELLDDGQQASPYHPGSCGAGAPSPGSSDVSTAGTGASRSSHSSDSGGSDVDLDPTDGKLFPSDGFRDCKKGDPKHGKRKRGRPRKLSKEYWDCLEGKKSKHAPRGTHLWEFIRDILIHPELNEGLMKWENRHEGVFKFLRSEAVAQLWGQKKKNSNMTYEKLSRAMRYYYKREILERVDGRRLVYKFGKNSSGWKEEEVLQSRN
The settings on record: protein: recombinant; tags: N-terminal GST; dsDNA, one strand shown. Summed up:
as §1

For the next assay, the target named is CRX (Homo sapiens, UniProt O43186 1-299). The settings on record: protein: recombinant; tags: N-terminal GST; dsDNA, one strand shown. Summed up:
as §1

The next assay addresses ETV1 (Homo sapiens, UniProt P50549 1-477). The settings on record: protein: recombinant; tags: N-terminal GST; dsDNA, one strand shown. Summed up: as §1
A further assay concerns the target T6, ERF (Homo sapiens, UniProt P50548 1-548).
T6 sequence: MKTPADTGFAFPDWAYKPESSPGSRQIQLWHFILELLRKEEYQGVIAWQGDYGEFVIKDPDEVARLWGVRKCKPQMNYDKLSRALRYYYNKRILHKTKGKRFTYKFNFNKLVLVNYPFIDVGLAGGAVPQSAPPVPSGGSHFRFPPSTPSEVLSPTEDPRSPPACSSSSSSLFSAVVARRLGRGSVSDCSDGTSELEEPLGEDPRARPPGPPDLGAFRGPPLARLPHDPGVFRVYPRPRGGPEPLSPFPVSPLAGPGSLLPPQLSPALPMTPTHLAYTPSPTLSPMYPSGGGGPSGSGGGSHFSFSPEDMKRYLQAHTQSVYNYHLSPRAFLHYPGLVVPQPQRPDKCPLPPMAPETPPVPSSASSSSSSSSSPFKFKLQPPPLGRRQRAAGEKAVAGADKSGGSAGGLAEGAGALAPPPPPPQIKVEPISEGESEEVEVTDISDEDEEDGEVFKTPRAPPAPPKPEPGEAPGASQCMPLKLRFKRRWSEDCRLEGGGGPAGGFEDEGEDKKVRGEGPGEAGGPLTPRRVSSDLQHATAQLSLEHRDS
The settings on record: protein: recombinant; tags: N-terminal GST; dsDNA, one strand shown. Summed up: as §1

The next assay deals with T7, ETV3L (Homo sapiens, UniProt Q6ZN32 1-361).
T7 sequence: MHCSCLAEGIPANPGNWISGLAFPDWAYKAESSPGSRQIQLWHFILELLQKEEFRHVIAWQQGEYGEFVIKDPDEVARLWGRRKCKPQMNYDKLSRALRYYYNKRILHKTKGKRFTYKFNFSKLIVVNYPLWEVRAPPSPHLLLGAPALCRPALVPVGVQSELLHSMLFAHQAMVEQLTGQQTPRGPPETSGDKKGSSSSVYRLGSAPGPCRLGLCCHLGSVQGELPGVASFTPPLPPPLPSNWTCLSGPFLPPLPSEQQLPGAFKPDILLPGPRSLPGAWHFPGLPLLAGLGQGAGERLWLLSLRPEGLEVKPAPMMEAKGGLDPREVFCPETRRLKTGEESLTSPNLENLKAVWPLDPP
The settings on record: protein: recombinant; tags: N-terminal GST; dsDNA, one strand shown. Summed up:
as §1

Another assay deals with T8, ETS2 (Homo sapiens, UniProt P15036 1-469).
T8 sequence: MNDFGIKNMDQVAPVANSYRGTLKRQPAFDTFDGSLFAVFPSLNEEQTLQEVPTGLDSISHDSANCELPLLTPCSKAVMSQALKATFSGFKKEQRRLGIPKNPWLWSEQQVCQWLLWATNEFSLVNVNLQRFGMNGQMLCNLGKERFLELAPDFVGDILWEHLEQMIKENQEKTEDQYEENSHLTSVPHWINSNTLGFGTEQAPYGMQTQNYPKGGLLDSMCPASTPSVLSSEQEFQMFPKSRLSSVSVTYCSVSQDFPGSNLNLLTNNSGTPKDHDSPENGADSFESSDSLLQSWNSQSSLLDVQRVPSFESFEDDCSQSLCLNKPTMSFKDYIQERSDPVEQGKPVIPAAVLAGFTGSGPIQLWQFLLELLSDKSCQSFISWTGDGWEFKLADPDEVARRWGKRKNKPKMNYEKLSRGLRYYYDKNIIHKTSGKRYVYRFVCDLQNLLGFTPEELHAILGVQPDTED
The settings on record: protein: recombinant; tags: N-terminal GST; dsDNA, one strand shown. Summed up: as §1

A further assay has as its target T9, SPDEF (Homo sapiens, UniProt O95238 1-335).
T9 sequence: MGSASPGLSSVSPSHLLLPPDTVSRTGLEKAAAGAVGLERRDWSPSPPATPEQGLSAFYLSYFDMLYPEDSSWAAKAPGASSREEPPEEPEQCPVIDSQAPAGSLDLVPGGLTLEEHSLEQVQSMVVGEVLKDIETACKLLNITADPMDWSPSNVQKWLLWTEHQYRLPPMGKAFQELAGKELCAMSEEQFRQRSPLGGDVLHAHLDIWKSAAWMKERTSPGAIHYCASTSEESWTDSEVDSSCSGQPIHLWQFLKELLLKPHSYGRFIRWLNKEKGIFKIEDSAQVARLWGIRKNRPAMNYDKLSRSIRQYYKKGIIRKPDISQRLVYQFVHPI
As to conditions: protein: recombinant; tags: N-terminal GST; dsDNA, one strand shown. Summed up: as §1

In a further assay the target is T10, ETV7 (Homo sapiens, UniProt Q9Y603 1-341).
T10 sequence: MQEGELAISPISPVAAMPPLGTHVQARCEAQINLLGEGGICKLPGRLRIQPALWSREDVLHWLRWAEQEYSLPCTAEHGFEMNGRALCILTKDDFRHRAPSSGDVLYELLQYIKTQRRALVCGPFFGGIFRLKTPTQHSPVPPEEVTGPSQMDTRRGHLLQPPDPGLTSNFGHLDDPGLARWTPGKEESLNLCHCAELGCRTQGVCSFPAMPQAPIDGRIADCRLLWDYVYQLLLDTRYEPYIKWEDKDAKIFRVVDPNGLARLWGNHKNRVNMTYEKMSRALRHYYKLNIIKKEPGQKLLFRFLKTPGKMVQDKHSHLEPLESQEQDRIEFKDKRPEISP
As to conditions: protein: recombinant; tags: N-terminal GST; dsDNA, one strand shown. Summed up:
as §1

The next assay has as its target T11, ELF5 (Homo sapiens, UniProt Q9UKW6-2 1-255).
T11 sequence: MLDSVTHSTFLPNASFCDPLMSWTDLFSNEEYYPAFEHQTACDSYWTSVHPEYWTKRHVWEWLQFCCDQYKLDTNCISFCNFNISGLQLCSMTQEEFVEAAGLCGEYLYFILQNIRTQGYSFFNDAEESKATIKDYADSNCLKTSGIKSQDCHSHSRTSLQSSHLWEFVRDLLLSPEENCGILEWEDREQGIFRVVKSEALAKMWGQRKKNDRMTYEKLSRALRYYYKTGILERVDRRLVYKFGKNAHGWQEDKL
As to conditions: protein: recombinant; tags: N-terminal GST; dsDNA, one strand shown. Summed up: as §1

The target in another assay is T12, ETV3 (Homo sapiens, UniProt P41162-2 1-143).
T12 sequence: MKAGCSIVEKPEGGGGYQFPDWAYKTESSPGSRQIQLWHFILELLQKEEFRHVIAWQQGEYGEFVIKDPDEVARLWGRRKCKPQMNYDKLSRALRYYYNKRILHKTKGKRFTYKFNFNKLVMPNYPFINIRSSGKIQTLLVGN
As to conditions: protein: recombinant; tags: N-terminal GST; dsDNA, one strand shown. Summed up:
as §1

Another assay addresses ETV6 (Homo sapiens, UniProt P41212 1-452). The settings on record: protein: recombinant; tags: N-terminal GST; dsDNA, one strand shown. Summed up: as §1

HSF1, sequence (Q00613 whole entry): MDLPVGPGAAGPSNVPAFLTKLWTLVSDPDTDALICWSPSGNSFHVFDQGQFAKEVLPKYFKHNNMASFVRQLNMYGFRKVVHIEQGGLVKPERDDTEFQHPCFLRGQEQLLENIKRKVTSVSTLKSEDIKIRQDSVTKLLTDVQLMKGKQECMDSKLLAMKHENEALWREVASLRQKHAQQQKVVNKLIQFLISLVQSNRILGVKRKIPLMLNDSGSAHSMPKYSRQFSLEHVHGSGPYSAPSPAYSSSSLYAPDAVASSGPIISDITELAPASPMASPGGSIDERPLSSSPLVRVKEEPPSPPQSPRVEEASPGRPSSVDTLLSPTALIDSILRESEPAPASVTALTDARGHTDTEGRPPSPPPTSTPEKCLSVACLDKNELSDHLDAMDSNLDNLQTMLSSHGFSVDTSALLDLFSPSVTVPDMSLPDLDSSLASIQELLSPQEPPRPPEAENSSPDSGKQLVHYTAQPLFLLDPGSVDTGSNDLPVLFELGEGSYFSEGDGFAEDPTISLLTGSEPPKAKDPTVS
ETV1, sequence (P50549 whole entry): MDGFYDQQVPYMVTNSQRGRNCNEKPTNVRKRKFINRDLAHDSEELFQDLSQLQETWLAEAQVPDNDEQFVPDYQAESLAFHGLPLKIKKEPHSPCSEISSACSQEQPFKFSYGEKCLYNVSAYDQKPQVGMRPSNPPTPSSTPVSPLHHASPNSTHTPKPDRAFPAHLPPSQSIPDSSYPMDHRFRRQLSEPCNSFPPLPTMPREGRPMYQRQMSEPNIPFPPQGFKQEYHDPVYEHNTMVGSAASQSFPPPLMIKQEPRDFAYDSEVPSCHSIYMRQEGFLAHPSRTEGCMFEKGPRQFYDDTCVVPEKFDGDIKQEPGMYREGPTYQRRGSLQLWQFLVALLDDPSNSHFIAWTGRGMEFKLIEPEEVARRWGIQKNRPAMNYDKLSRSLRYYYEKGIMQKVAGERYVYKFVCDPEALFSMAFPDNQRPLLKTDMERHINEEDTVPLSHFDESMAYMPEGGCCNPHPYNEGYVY
ETV5, sequence (P41161 whole entry): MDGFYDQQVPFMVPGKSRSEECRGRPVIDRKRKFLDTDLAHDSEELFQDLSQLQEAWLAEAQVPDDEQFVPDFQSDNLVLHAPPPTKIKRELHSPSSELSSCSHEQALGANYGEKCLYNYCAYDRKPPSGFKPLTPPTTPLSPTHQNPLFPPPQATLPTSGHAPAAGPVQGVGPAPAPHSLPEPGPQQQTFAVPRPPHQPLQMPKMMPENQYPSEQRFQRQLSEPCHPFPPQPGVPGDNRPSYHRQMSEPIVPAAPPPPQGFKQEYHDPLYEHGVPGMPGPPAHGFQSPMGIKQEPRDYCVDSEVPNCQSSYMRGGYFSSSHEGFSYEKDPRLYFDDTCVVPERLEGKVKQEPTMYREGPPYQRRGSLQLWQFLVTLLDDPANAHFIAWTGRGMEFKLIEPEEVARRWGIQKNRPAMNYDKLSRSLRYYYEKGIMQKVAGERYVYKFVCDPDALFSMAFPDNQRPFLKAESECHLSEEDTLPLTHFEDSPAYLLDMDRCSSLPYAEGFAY
ELF4, sequence (Q99607 whole entry): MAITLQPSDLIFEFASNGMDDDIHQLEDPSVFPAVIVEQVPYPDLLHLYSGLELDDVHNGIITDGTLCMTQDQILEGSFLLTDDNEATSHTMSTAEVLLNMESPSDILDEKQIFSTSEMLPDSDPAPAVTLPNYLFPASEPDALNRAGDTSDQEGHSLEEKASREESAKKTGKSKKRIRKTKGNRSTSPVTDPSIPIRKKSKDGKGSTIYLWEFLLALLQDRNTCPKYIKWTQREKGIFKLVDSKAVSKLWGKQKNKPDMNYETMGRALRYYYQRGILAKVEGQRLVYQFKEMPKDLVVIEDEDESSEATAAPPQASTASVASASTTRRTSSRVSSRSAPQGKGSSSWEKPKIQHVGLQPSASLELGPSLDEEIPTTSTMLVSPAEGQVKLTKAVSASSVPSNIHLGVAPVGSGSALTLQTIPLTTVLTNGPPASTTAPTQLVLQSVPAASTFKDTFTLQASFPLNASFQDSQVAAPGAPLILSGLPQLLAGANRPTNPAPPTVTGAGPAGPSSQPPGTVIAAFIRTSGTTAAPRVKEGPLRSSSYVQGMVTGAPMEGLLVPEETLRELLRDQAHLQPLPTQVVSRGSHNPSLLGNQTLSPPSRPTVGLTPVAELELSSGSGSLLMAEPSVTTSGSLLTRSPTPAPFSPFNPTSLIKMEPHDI
CRX, sequence (O43186 whole entry): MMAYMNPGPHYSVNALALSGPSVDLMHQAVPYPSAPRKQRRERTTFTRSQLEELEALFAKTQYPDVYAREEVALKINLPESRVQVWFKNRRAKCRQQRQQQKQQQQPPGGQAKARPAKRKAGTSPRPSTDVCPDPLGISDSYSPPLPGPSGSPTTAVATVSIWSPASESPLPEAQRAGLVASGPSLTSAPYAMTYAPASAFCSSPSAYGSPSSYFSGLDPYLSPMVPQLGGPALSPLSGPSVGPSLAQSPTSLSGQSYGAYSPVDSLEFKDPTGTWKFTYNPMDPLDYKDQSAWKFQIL
ETV6, sequence (P41212 whole entry): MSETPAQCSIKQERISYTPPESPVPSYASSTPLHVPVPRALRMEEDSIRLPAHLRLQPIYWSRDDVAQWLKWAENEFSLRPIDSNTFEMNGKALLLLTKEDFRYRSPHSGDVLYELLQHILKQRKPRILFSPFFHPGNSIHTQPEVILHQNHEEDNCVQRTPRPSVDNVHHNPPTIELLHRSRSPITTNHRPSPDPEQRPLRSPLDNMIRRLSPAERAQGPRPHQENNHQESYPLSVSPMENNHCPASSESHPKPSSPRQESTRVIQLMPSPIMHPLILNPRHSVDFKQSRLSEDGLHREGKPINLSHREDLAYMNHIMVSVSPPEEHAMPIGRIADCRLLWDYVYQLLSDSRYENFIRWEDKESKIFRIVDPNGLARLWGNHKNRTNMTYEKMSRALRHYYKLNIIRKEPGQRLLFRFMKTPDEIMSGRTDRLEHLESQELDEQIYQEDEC

As for ACATTT, the binding signal with FEV is 1.46 fold enrichment (6-mer frequency, TF over GST control); with ETV5, 1.44 fold enrichment (6-mer frequency, TF over GST control); with HSF1 it was 1.3 fold enrichment (6-mer frequency, TF over GST control); in the assay with SPIC, 1.25 fold enrichment (6-mer frequency, TF over GST control); with ELF4, 1.41 fold enrichment (6-mer frequency, TF over GST control); in the assay with ELK4, 1.36 fold enrichment (6-mer frequency, TF over GST control). Besides, the binding signal with ETV2 is 1.68 fold enrichment (6-mer frequency, TF over GST control); with ELF3, 1.6 fold enrichment (6-mer frequency, TF over GST control); with CRX, 1.16 fold enrichment (6-mer frequency, TF over GST control); with ETV1 it was 1.43 fold enrichment (6-mer frequency, TF over GST control); with ERF it was 1.54 fold enrichment (6-mer frequency, TF over GST control); with ETV3L, 1.49 fold enrichment (6-mer frequency, TF over GST control). For the same sequence, the binding signal in the assay with ETS2 is 1.42 fold enrichment (6-mer frequency, TF over GST control); with SPDEF, 1.41 fold enrichment (6-mer frequency, TF over GST control); with ETV7, 1.46 fold enrichment (6-mer frequency, TF over GST control); in the assay with ELF5, 1.59 fold enrichment (6-mer frequency, TF over GST control); in the assay with ETV3, 1.56 fold enrichment (6-mer frequency, TF over GST control); with ETV6, 1.56 fold enrichment (6-mer frequency, TF over GST control).
